Columns and labels:
Test in all cases: DAPPL (digital affinity profiling via proximity ligation, sequencing); 10 mM Tris-HCl pH 7.5, 50 mM NaCl, 1 mM DTT, 4% glycerol, room temperature, 30 min; GST-TFs on glutathione beads, 16-mer random dsDNA library, 0.1% formaldehyde crosslink after washing; high values mean tight binding
FLI1 = molecular target: T1, FLI1 (Homo sapiens, UniProt Q01543 1-452); settings: protein: recombinant; tags: N-terminal GST; dsDNA, one strand shown
T1 sequence: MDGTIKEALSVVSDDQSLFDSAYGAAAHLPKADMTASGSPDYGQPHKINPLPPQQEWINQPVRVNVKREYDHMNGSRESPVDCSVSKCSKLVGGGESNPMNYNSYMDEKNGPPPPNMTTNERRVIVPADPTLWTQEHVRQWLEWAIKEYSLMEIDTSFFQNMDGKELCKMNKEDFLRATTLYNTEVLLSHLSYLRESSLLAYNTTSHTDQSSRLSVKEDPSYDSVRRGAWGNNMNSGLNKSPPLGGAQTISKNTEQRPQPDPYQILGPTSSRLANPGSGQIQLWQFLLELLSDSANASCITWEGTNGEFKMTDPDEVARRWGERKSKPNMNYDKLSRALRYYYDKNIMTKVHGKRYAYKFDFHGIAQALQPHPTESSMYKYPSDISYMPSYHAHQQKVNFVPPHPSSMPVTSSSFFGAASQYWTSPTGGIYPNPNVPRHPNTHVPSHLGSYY
In short: (§1)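 Pools of DNA-barcoded human transcription factors, expressed in yeast as GST fusions on glutathione beads and combined with a tag-only sample, were incubated with 200 nmole of a 16-mer random double-stranded DNA library. Incubation took 30 min at room temperature in Tris/NaCl/DTT/glycerol buffer and was followed by washing, 0.1% formaldehyde crosslinking, proximity ligation (BsaI/T4 ligase, 1 h, 37 °C), PCR amplification and sequencing on an Illumina NextSeq500. Binding signal is the ratio of a hexamer's read frequency for a factor to its frequency for the tag-only sample.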

ELK1 = molecular target: T2, ELK1 (Homo sapiens, UniProt P19419 1-428); settings: protein: recombinant; tags: N-terminal GST; dsDNA, one strand shown
T2 sequence: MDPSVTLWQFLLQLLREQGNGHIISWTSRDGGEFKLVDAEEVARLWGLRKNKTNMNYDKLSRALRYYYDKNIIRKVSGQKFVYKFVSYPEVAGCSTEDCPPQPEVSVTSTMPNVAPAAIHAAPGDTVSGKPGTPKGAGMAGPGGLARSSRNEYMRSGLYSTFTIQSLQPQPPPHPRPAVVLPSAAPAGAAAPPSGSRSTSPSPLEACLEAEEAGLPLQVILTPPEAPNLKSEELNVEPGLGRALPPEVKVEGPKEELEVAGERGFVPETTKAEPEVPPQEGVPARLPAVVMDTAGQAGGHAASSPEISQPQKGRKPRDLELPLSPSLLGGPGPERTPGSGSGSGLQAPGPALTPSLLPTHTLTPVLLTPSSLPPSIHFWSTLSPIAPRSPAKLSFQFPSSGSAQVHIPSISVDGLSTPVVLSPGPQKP
In short: as §1

GABPA = molecular target: T3, GABPA (Homo sapiens, UniProt Q06546 1-454); settings: protein: recombinant; tags: N-terminal GST; dsDNA, one strand shown
T3 sequence: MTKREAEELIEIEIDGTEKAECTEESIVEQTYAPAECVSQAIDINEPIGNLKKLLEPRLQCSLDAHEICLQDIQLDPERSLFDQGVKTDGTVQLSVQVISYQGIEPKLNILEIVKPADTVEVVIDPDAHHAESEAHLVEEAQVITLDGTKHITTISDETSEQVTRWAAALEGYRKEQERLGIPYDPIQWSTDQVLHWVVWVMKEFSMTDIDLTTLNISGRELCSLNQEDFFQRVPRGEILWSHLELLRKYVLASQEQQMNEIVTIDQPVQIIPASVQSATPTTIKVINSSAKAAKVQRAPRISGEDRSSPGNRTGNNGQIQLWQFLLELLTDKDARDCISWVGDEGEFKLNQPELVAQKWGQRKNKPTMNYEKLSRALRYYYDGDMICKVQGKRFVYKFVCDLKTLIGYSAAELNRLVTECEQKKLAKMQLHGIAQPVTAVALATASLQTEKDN
In short: as §1

ERG = molecular target: T4, ERG (Homo sapiens, UniProt P11308 1-479); settings: protein: recombinant; tags: N-terminal GST; dsDNA, one strand shown
T4 sequence: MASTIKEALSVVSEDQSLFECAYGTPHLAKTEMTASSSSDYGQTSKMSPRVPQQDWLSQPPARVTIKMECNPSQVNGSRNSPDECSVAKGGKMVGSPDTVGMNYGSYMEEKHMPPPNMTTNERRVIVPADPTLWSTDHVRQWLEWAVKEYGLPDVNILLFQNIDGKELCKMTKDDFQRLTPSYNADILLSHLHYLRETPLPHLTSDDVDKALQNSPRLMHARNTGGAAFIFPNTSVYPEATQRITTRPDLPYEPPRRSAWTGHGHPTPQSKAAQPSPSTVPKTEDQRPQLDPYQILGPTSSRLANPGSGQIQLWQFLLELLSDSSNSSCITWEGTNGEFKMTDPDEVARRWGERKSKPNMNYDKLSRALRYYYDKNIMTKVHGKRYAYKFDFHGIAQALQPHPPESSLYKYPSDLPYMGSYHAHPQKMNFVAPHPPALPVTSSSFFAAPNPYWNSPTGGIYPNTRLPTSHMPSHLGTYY
In short: as §1

ELF1 = ELF1 (Homo sapiens, UniProt P32519 1-619); settings: protein: recombinant; tags: N-terminal GST; dsDNA, one strand shown
In short: as §1

EHF = molecular target: T5, EHF (Homo sapiens, UniProt Q9NZC4 1-300); settings: protein: recombinant; tags: N-terminal GST; dsDNA, one strand shown
T5 sequence: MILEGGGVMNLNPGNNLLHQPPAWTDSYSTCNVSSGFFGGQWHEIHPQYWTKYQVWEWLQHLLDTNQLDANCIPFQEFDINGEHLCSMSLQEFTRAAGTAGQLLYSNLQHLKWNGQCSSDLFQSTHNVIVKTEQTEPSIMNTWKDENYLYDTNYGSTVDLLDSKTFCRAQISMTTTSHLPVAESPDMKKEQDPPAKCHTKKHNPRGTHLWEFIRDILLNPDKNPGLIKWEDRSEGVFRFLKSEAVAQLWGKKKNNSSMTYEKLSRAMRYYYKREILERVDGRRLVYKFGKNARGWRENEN
In short: as §1

SPI1 = SPI1 (Homo sapiens, UniProt P17947 1-270); settings: protein: recombinant; tags: N-terminal GST; dsDNA, one strand shown
In short: as §1

SPIB = SPIB (Homo sapiens, UniProt Q01892 1-262); settings: protein: recombinant; tags: N-terminal GST; dsDNA, one strand shown
In short: as §1

ELK3 = molecular target: T6, ELK3 (Homo sapiens, UniProt P41970 1-407); settings: protein: recombinant; tags: N-terminal GST; dsDNA, one strand shown
T6 sequence: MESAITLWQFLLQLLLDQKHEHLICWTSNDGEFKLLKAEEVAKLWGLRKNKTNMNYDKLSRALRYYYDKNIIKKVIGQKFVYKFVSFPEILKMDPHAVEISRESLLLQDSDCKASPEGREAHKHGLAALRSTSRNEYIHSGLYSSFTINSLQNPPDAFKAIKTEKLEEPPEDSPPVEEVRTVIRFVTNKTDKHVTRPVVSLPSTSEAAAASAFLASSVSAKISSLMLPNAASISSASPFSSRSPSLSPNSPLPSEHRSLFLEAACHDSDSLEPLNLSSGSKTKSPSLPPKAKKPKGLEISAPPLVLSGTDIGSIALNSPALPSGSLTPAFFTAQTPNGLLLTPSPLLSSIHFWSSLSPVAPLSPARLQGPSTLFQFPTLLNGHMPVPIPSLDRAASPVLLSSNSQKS
In short: as §1

FEV = molecular target: T7, FEV (Homo sapiens, UniProt Q99581 1-238); settings: protein: recombinant; tags: N-terminal GST; dsDNA, one strand shown
T7 sequence: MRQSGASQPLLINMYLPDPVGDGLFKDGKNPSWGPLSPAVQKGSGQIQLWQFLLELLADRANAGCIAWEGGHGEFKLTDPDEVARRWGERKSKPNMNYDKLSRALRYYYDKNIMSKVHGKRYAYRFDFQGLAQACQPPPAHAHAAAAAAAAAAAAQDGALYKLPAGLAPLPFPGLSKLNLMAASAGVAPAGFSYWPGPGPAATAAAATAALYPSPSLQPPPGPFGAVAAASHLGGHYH
In short: as §1

ETV5 = ETV5 (Homo sapiens, UniProt P41161 1-510); settings: protein: recombinant; tags: N-terminal GST; dsDNA, one strand shown
In short: as §1

HSF1 = HSF1 (Homo sapiens, UniProt Q00613 1-529); settings: protein: recombinant; tags: N-terminal GST; chain copies: 3; dsDNA, one strand shown
In short: as §1

SPIC = molecular target: T8, SPIC (Homo sapiens, UniProt Q8N5J4 1-248); settings: protein: recombinant; tags: N-terminal GST; dsDNA, one strand shown
T8 sequence: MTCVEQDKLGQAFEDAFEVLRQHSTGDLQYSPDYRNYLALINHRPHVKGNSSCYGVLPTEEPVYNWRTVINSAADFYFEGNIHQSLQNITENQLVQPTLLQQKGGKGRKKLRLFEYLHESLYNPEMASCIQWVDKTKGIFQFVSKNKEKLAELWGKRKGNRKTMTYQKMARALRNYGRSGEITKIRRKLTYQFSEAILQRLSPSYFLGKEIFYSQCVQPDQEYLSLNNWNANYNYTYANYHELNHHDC
In short: as §1

ELF4 = ELF4 (Homo sapiens, UniProt Q99607 1-663); settings: protein: recombinant; tags: N-terminal GST; dsDNA, one strand shown
In short: as §1

ELK4 = molecular target: T9, ELK4 (Homo sapiens, UniProt P28324-2 1-405); settings: protein: recombinant; tags: N-terminal GST; dsDNA, one strand shown
T9 sequence: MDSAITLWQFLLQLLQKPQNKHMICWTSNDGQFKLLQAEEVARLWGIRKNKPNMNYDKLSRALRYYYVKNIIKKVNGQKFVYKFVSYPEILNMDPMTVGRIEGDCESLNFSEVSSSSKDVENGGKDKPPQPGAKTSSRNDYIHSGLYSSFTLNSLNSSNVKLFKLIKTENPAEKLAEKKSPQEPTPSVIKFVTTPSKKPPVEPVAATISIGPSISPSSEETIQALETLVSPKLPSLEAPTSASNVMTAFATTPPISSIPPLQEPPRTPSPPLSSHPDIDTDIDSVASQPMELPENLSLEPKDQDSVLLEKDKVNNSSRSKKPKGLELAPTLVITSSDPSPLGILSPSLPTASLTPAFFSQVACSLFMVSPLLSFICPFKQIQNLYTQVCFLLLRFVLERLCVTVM
In short: as §1

ETV2 = molecular target: T10, ETV2 (Homo sapiens, UniProt O00321 1-342); settings: protein: recombinant; tags: N-terminal GST; dsDNA, one strand shown
T10 sequence: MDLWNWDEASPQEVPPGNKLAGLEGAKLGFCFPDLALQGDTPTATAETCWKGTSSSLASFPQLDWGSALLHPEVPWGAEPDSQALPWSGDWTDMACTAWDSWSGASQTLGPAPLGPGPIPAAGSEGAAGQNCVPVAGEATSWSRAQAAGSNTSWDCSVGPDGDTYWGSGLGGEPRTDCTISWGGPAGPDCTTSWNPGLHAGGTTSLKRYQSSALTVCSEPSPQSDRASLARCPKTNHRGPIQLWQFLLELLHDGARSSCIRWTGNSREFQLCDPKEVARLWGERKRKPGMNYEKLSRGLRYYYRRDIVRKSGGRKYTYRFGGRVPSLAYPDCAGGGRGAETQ
In short: as §1

ELF3 = molecular target: T11, ELF3 (Homo sapiens, UniProt P78545 1-371); settings: protein: recombinant; tags: N-terminal GST; dsDNA, one strand shown
T11 sequence: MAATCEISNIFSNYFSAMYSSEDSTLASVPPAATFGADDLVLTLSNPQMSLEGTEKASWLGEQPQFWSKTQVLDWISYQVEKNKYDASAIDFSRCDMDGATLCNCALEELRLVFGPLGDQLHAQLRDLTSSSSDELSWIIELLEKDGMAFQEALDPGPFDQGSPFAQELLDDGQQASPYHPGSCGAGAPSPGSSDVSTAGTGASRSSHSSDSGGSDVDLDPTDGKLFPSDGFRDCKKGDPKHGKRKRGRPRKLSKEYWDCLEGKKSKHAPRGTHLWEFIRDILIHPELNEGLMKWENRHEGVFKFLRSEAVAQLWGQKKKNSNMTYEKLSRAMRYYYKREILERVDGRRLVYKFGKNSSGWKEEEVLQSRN
In short: as §1

CRX = CRX (Homo sapiens, UniProt O43186 1-299); settings: protein: recombinant; tags: N-terminal GST; dsDNA, one strand shown
In short: as §1

ETV1 = ETV1 (Homo sapiens, UniProt P50549 1-477); settings: protein: recombinant; tags: N-terminal GST; dsDNA, one strand shown
In short: as §1

Sequence of ELF4 (Q99607 whole entry): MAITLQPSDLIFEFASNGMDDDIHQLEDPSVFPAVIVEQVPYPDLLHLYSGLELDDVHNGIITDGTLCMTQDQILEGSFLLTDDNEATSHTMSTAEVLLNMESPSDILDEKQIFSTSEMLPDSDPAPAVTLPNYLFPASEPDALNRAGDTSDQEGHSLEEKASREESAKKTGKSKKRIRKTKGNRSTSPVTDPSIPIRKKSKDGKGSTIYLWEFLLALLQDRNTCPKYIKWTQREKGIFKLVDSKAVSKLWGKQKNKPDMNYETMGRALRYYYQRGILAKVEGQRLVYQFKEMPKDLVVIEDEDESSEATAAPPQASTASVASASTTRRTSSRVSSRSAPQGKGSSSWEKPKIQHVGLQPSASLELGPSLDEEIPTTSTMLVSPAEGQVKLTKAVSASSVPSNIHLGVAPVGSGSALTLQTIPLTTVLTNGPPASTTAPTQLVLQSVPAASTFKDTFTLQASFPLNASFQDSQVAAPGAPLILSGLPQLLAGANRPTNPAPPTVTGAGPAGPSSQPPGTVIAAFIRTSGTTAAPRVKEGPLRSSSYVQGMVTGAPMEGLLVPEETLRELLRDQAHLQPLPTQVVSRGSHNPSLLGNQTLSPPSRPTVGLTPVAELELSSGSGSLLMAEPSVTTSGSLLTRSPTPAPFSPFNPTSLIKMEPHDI
Sequence of CRX (O43186 whole entry): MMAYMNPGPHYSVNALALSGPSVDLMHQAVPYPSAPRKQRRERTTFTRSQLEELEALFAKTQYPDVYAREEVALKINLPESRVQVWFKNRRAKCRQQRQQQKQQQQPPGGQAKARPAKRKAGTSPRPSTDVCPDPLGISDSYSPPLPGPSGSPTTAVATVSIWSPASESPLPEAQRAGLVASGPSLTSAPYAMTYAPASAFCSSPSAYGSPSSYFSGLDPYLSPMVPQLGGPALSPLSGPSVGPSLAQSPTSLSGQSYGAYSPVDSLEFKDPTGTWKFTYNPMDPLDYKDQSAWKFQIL
Sequence of HSF1 (Q00613 whole entry): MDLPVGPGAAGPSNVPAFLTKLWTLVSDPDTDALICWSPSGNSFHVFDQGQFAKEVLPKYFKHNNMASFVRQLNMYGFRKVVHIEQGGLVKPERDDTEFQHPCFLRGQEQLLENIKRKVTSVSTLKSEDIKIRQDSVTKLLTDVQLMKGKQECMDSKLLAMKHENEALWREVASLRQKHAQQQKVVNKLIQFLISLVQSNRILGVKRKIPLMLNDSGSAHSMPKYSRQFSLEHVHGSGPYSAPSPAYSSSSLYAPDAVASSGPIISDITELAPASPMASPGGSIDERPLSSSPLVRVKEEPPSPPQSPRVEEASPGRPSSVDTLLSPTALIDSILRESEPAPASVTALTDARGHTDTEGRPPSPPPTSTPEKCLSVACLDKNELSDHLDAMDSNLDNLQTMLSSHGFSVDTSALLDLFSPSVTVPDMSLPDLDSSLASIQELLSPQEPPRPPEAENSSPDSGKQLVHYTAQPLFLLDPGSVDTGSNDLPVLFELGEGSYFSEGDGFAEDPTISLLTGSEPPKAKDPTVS
Sequence of SPIB (Q01892 whole entry): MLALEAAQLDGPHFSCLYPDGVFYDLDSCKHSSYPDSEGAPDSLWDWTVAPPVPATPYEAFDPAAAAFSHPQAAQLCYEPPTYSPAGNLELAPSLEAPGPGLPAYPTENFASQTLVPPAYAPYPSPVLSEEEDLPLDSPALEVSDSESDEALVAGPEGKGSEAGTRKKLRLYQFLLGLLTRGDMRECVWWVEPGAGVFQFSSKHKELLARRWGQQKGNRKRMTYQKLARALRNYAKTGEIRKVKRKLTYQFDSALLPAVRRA
Sequence of ELF1 (P32519 whole entry): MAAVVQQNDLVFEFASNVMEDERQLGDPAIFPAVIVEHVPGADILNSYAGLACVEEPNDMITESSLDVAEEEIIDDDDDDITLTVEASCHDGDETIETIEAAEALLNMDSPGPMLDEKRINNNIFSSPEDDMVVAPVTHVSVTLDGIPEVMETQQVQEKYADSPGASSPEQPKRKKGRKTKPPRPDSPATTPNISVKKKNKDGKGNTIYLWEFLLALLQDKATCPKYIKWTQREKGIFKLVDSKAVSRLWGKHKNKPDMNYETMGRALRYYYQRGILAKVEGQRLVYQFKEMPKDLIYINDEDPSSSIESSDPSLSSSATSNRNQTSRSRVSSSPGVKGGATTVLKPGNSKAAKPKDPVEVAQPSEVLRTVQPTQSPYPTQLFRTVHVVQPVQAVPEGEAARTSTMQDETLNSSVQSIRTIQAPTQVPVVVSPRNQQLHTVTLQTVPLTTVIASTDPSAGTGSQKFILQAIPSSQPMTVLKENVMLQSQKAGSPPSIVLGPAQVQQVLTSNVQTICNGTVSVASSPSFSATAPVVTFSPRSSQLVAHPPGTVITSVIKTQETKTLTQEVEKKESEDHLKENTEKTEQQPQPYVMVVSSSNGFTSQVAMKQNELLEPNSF
Sequence of ETV5 (P41161 whole entry): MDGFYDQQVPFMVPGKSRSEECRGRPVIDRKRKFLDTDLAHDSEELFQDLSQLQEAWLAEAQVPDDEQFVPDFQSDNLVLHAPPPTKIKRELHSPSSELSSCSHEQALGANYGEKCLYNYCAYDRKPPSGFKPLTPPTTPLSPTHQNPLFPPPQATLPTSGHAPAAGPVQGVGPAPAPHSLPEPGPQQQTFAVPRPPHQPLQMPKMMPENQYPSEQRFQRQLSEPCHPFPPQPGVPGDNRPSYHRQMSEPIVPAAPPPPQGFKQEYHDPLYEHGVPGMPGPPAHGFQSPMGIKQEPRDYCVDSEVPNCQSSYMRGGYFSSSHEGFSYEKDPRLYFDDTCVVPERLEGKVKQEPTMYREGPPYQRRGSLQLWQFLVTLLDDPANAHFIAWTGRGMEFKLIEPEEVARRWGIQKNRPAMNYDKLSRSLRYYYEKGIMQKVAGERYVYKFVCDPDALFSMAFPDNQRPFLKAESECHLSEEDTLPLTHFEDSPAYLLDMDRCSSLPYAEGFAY
Sequence of ETV1 (P50549 whole entry): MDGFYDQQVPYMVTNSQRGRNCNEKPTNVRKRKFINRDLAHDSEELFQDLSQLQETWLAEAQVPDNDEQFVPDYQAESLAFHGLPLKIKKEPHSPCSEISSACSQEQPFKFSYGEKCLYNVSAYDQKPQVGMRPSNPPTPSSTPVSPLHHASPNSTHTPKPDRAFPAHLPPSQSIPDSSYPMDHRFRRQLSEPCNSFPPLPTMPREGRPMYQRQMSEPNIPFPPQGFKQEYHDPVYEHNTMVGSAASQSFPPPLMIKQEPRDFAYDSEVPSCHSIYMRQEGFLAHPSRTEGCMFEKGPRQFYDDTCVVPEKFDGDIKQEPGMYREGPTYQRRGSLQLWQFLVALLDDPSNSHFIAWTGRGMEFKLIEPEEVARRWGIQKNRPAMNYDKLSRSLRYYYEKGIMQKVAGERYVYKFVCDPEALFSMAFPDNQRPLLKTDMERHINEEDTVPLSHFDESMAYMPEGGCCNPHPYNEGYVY

## CGAATA
FLI1
  binding signal: 1.09 fold enrichment (6-mer frequency, TF over GST control)
ELK1
  binding signal: 1.23 fold enrichment (6-mer frequency, TF over GST control)
GABPA
  binding signal: 1.17 fold enrichment (6-mer frequency, TF over GST control)
ERG
  binding signal: 1.07 fold enrichment (6-mer frequency, TF over GST control)
ELF1
  binding signal: 1.28 fold enrichment (6-mer frequency, TF over GST control)
EHF
  binding signal: 1.2 fold enrichment (6-mer frequency, TF over GST control)
SPI1
  binding signal: 1.13 fold enrichment (6-mer frequency, TF over GST control)
SPIB
  binding signal: 1.11 fold enrichment (6-mer frequency, TF over GST control)
ELK3
  binding signal: 1.21 fold enrichment (6-mer frequency, TF over GST control)
FEV
  binding signal: 1.16 fold enrichment (6-mer frequency, TF over GST control)
ETV5
  binding signal: 1.07 fold enrichment (6-mer frequency, TF over GST control)
HSF1
  binding signal: 1.87 fold enrichment (6-mer frequency, TF over GST control)
SPIC
  binding signal: 1.26 fold enrichment (6-mer frequency, TF over GST control)
ELF4
  binding signal: 1.11 fold enrichment (6-mer frequency, TF over GST control)
ELK4
  binding signal: 1.25 fold enrichment (6-mer frequency, TF over GST control)
ETV2
  binding signal: 1.29 fold enrichment (6-mer frequency, TF over GST control)
ELF3
  binding signal: 1.07 fold enrichment (6-mer frequency, TF over GST control)
CRX
  binding signal: 1.31 fold enrichment (6-mer frequency, TF over GST control)
ETV1
  binding signal: 1.19 fold enrichment (6-mer frequency, TF over GST control)
